Molecules are shown by their SMILES. Among all 52,000 compounds or so, about 4,300 (8.3%) were called active. This excerpt belongs to a sample that is enriched for actives. A number with no mark means an inactive call. Rule as the data show it: active = survival mostly below about 52% (no sharp cut-off); inactive = mostly above about 56%.

For this assay, the system named is DeltatarO mutant. Put plainly: S. aureus survival, RN4220 and DeltatarO strains – OD600, teichoic acid synthesis inhibitors, primary screen (AID 463173). The settings on record: S. aureus RN4220 wild type/DeltatarO growth, OD600, 18 h, active compounds read low, screened at 18.75 µg/mL (by protocol).
With `COc1ccccc1NC(=O)C1=C(C)Nc2nc(SCc3ccccc3)nn2C1c1ccccn1` (centres undefined), the survival was 65%.
With `Nc1nnc(SCC(=O)C2CC2)s1` the figure was 80%; with `CN(Cc1ccccc1)c1nc(-c2ccc(F)cc2)cc(C(F)(F)F)n1`, 72%; with `COc1ccc(-c2nc(C)c(CCNC(=O)c3cc(OC)c(OC)c(OC)c3)s2)cc1OC`, 64%.
For `CCN(CC)CCCNC(=O)Cn1ncc2c3ccccc3n(Cc3ccccc3)c2c1=O` the value was 95%; for `CCc1ccc(OCCCSc2nc(-c3ccc(C(C)(C)C)cc3)nc3cc(=O)[nH]n23)cc1`, 80%; for `COc1ccc(-c2nc(SCC(=O)Nc3ccccc3)c(-c3ccc(F)cc3)[nH]2)cc1OC`, 49%.
With `Cc1ccc(N(CC(C)C)S(=O)(=O)c2nnc(NC(=O)c3cccs3)s2)cc1` the figure was 34% (active); with `Cc1ccc(-n2c(=O)[nH]c3cc(C(=O)NCc4ccccc4)ccc3c2=O)cc1`, 102%.
For the compound `Cc1ccc(Nc2c(-c3ccc(C)cc3)nc3ccc(C)cn23)cc1`, the survival is 117%.
For `Cc1c(C(=O)Nc2ccc(F)cc2)sc2nc[nH]c(=O)c12` the value was 122%; for `CCOc1ccc2c(c1)c(=O)c(C(=O)c1ccccc1)cn2Cc1ccccc1`, 87%; for `Cc1ccccc1CNC(=O)C1CCN(S(=O)(=O)Cc2ccccc2)CC1`, 75%.
With `CC(C)(C)c1ccc(-c2nc(NC(=O)CSc3ncnc4sc5c(c34)CCCC5)ns2)cc1` the figure was 57% (active); with `CC(C)CCNC(=O)c1ccc(Cn2c(SCC(N)=O)nc3ccccc3c2=O)cc1`, 46% (active); with `c1ccc(N2CCN(c3ncnc4c3nc3n4CCCCC3)CC2)cc1`, 89%.
For `COc1ccc2c(c1)c(=O)c(S(=O)(=O)c1ccccc1)cn2CC(=O)Nc1ccc(C)c(Cl)c1` the value was 97%; for `COc1ccc(S(=O)(=O)n2nc(C)c(S(=O)(=O)N3CCCCCC3)c2C)cc1OC`, 6% (active); for `CCOC(=O)c1c(NC(=O)/C=C/c2ccc(C(C)C)cc2)sc2c1CCC2`, 56%.
Regarding `CCCNC(=O)c1ccc(-n2c(-c3ccccc3)cc3c2CCCCC3)cc1`, the survival was 103%.
Consider `CC(=O)Nc1ccc(C(=O)CSc2nnc3scc(-c4ccccc4)n23)cc1`, for which the survival is 89%.
For `CC(=O)c1cccc(NC(=O)CCc2c(C)nc3c(-c4ccc(F)cc4)c(C)nn3c2C)c1` the value was 76%; for `O=C(O)C1C2C=CC(C2)C1C(=O)N1CCN(Cc2ccccc2)CC1` (centres undefined), 59%; for `Cc1ccc(-c2nc(CS(=O)CC(=O)N3CCN(c4ccc(Cl)cc4)CC3)c(C)o2)cc1` (centres undefined), 80%.
Consider `Cc1ccc(NC(=O)C(Cc2ccccc2)NS(=O)(=O)c2ccc3c(c2)c(=O)n(C)c(=O)n3C)cc1` (centres undefined), for which the survival is 64%.
With `COc1ccc(CNC(=O)c2ccc3c(c2)N(Cc2cc(C)ccc2C)C(=O)CS3)cc1` the figure was 59%.
As for `CC(=O)NC(C)c1nc2ccccc2n1Cc1ccccc1Cl` (centres undefined), the survival was 83%.
As for `O=C(NCCc1ccc(Cl)cc1)c1ccc(CSCc2ccc(Cl)cc2)o1`, the survival is 83%.
With `CCOC(=O)c1c(-c2ccc(OC)cc2)oc2ccc(OCc3ccccc3C)cc12` the figure was 51%.
With `COc1ccc(OC)c(NC(=O)c2cn(CC(C)C)c(=O)c3cc(OC)c(OC)cc23)c1` the figure was 50% (active).
For `COc1ccc(C(=O)/C=C/c2cn(CC(O)CN3CCc4ccccc43)c3ccccc23)cc1` (centres undefined) the value was 58%; for `COC(=O)Cn1c(C(=O)OC)cc2c1ccn2-c1ccc(F)cc1`, 93%; for `CCOc1ccc(N(CC)C(=O)c2cc3c(=O)oc4ccccc4c3s2)cc1`, 38% (active).
As for `COc1ccc(NC(=O)NC(C)c2c(-n3cccc3)sc(C)c2C)cc1OC` (centres undefined), the survival was 58%.
In the case of `CC1=CCC2C(=O)N(C3CCCCC3)C(=O)C2C1` (centres undefined), the survival was 79%.
With `COc1ccc(NC(=O)c2ccco2)cc1NC(=O)COc1ccccc1` the figure was 45% (active).
`CC(=O)c1ccc(C(=O)N(Cc2cccnc2)c2nc3c(Cl)cccc3s2)cc1`: the survival was 91%.
For `COc1cc(/C=C(\C#N)C(=O)Nc2ccc(C)cc2)ccc1OCc1cc(=O)n2nc(C)sc2n1` the value was 78%; for `CCOc1ccc(C2=NC(c3cccs3)=Nc3ccc(CC)cc3N2)cc1OCC`, 77%; for `CC(C)(C)c1ccc(OCC(=O)N2CCC(c3nc4ccccc4s3)CC2)cc1`, 84%.
With `CCCCNC(=O)c1cnc2sc(N3CCCCCC3)nn2c1=O` the figure was 79%; with `CNc1nc2c(c(=O)[nH]c(=O)n2C)n1Cc1cccc2ccccc12`, 85%; with `CCN1CCOC(=O)C1CC(=O)Nc1ccc(C(C)=O)cc1` (centres undefined), 59%.
For `Cc1ccc(CNC(=O)C(=O)NCC(c2cccs2)S(=O)(=O)c2ccc(C)cc2)cc1` (centres undefined) the value was 98%; for `CC1=C(c2ccc(C)cc2)S(=O)(=O)N(Cc2ccc(C(=O)NCc3ccccc3F)cc2)C1=O`, 80%.
As for `CC1CCc2c(sc(NC(=O)C3c4ccccc4Oc4ccccc43)c2C(=O)OC(C)C)C1` (centres undefined), the survival is 47% (active).
With `Cc1ccccc1Cn1ccn(-c2ccc(F)c(F)c2)c(=O)c1=O` the figure was 76%; with `CCOc1ccccc1CNC(=O)c1ccc2c(c1)nc1n2CCCCC1`, 87%; with `Cc1nc(C)c(-c2ccc(SCC(=O)Nc3ccc(F)c(F)c3)nn2)s1`, 102%.
For `CN(C)c1ccc(CNC(=O)CN2CCSc3ccc(S(=O)(=O)N(C)C)cc32)cc1` the value was 66%; for `CN(C)c1ccc(-c2nc3ccccn3c2Nc2ccc3c(c2)OCCO3)cc1`, 81%.
For `CCOc1nc(NC(=O)NS(=O)(=O)Oc2cccc(F)c2)nc(-c2ccccc2)n1` the value was 74%; for `COc1cccc(Cn2c(=O)n(-c3ccc(Br)cc3F)c(=O)c3sc4ccccc4c32)c1`, 96%.
As to `Cc1ccc2c(c1)sc1nc(=O)n(-c3cccc(Cl)c3)c(=O)n12`, the survival was 85%.
As to `Cn1c(=O)c2c(-c3ccc(Cl)cc3)n(CCc3ccccc3)cc2n(C)c1=O`, the survival is 93%.
With `CC1CCCCN1CCCNC(=O)Cn1ncc2c([nH]c3ccccc32)c1=O` (centres undefined) the figure was 124%.
With `COC(=O)c1ccc(NC(=O)Cn2cnc3c2c(=O)n(C)c(=O)n3C)cc1` the figure was 80%; with `O=C(Nc1nnc(S(=O)(=O)N2CCCc3ccccc32)s1)c1cccc(F)c1`, 7% (active).
With `Cc1ccc(C(=O)c2oc3ccccc3c2NC(=O)c2cc(-c3ccc(Cl)cc3)on2)cc1` the figure was 87%; with `O=C(Nc1ccc(Cl)cc1)C(NS(=O)(=O)c1cccs1)c1ccccc1` (centres undefined), 19% (active).
As for `CCOC(=O)c1cnc2c(OC)cccc2c1Nc1cccc(O)c1`, the survival is 61%.
Regarding `CCOc1ccc(NC(=O)CSc2nc3ccsc3c(=O)n2CC)cc1`, the survival is 89%.
For the compound `O=C(CSCc1ccc(F)cc1)N1CCc2c([nH]c3ccccc23)C1c1ccccc1` (centres undefined), the survival is 101%.
With `O=C(NCc1cccnc1)c1cn(C2CC2)c2cc(N3CCN(C(=O)c4cccc(Cl)c4)CC3)c(F)cc2c1=O` the figure was 1% (active); with `Cc1ccc(C(C)C)c(OCC(=O)Nc2ccc(-c3nc4ncccc4o3)cc2C)c1`, 54%.
For `CCOC(=O)c1cc2c(ccn2-c2ccc(F)cc2)n1CC(=O)N1C(C)CCCC1C` (centres undefined) the value was 103%.
`CCOc1ccc(CN(C(=O)c2nc(SC)ncc2Cl)C2CCS(=O)(=O)C2)cc1` (centres undefined): the survival is 88%.
With `COc1ccccc1CNS(=O)(=O)c1cnc(N)nc1` the figure was 89%.
With `Cc1ccc(CNC(=O)c2nc(SCc3ccccc3C)ncc2Cl)cc1`, the survival is 76%.
With `Cc1cc(-n2c(C)nc3ccccc3c2=O)ccc1NC(=O)c1cccc([N+](=O)[O-])c1C` the figure was 0% (active); with `COc1ccc(C(=O)/C=C/c2cn(CC(O)CN(CC(C)C)CC(C)C)c3ccccc23)cc1` (centres undefined), 58%; with `COc1ccc(Br)cc1CNC(=O)C1COc2ccccc2C1` (centres undefined), 49%.
For `Cc1ccc(C(C)C)c(OCC(=O)Nc2ccc(C(=O)OC3CCCCC3)cc2)c1` the value was 33% (active); for `COc1cc(/C=C(\C#N)c2nc3ccc(C)cc3[nH]2)ccc1OC(C)C`, 46% (active); for `COc1ccc(-c2cc(C(F)(F)F)nc(SCC(=O)NCc3ccc(Cl)cc3)n2)cc1`, 62%.
In the case of `Cc1oc2ncn(CC(C)C)c(=O)c2c1C(=O)Nc1cccc(C(F)(F)F)c1`, the survival was -1% (active).
Regarding `COc1ccc2[nH]c3c(c2c1)CCN(C(=O)c1cccc(Cl)c1)C3c1ccc(F)cc1` (centres undefined), the survival was 77%.
Take `O=C(c1ccccc1Cl)N(Cc1ccco1)Cc1ccco1`: the survival was 60%.
In the case of `CCOc1ccccc1N1CC(c2nc3ccccc3n2Cc2c(C)cc(C)cc2C)CC1=O` (centres undefined), the survival was 92%.
For `CCOc1ccc(CC(=O)Nc2c(C(=O)c3ccc(Cl)cc3)oc3ccccc23)cc1OCC` the value was 48%.
For `CC1CCN(S(=O)(=O)c2ccccc2)CC1` the value was 104%; for `CC(C)c1ccc(N2C(=O)CS(=O)(=O)C23C(=O)N(Cc2cccc(F)c2)c2ccccc23)cc1` (centres undefined), 69%.
With `COc1ccc(N(Cc2cccs2)C(=O)COc2cc(C)c(Cl)c(C)c2)cc1` the figure was 65%.
Regarding `Cc1c(Cl)ccc2sc(N3CCN(C(=O)CS(=O)(=O)c4ccccc4)CC3)nc12`, the survival is 106%.
With `CCN(CC)C(=O)c1ccccc1C` the figure was 48% (active); with `CN(C)c1ccc(NC(=O)CN2C(=O)c3ccccc3Sc3ccc(C(=O)N4CCCC4)cc32)cc1`, -2% (active); with `CCOc1ccccc1-c1nc(SCC(=O)c2ccc(OC)c(Br)c2)n[nH]1`, 53%.
As for `CCc1ccc2oc(C(=O)N(Cc3cccc(Cl)c3)Cc3ccco3)c(C)c2c1`, the survival is 53%.
For `Cc1ccc(C(=O)CSc2nc3cc(C(=O)NC4CCCC4)ccc3c(=O)n2CC2CCCO2)c(C)c1` (centres undefined) the value was 91%.

These data come from PubChem BioAssay AID463173 (ICCB-Longwood Screening Facility, Harvard Medical School, 2010).
